# Assay outcomes from PubChem.
# HPGD block: HPGD (human) dehydrogenase inhibition; P15428; purified HPGD, NADH fluorescence kinetic, PGE2 substrate; Potency, µM, for inactives: top-dose activity change, negative = inhibition, most hits filed as inhibitors; 150,000 compounds, 4.3% hits; active means well fitted inhibition curve with a large enough effect, not every such curve was filed as active; inconclusive means small, poorly fitted or top-dose-only effect, or another doubt; inactive means no such curve, though single readings can be large or run the other way; further: potency means the concentration at half of the fitted maximal effect; on the % scale 0 is the no-effect control and ±100 the full control effect
#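 NADH formation kinetics: reaction with 30 uM PGE2 and 1 mM NAD+ (final), 20 nM enzyme, Tris-HCl pH 8 with Tween 20, after 15 min compound preincubation at room temperature. Fluorescence change, last versus first of five reads.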
# HttQ103 aggreg: inhibitors of mutant huntingtin aggregate formation in PC12 cells. PC12 HttQ103-GFP aggregates, Acumen cytometry, 40 h. Potency, µM (series often up to 46.1 µM), inactives show top-dose activity change, negative = inhibition, usual class: inhibitors. 220,000 compounds, 1.1% hits. AID 1688; further: potency means the concentration at half of the fitted maximal effect; on the % scale 0 is the no-effect control and ±100 the full control effect; nearly all actives have a fitted effect of over 60% in size
#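 Huntingtin Q103 exon 1–GFP aggregates in induced PC12 cells (100 nM tebufenozide) were quantified by cytometry from lysates, with compounds dosed in titration.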
# CBFb RUNX1 block: blocks binding between human CBF-beta and RUNX1; Potency, µM (top dose mostly 59.8 µM), inactives show top-dose activity, negative = inhibition, usual class: inhibitors; 230,000 tested, under 10 active; AlphaScreen CBFb-His/RUNX1-biotin binding, biochemical; AID 1477; further: % of control where 0% means no effect
# Target sequence (Q01196 whole entry, looked up): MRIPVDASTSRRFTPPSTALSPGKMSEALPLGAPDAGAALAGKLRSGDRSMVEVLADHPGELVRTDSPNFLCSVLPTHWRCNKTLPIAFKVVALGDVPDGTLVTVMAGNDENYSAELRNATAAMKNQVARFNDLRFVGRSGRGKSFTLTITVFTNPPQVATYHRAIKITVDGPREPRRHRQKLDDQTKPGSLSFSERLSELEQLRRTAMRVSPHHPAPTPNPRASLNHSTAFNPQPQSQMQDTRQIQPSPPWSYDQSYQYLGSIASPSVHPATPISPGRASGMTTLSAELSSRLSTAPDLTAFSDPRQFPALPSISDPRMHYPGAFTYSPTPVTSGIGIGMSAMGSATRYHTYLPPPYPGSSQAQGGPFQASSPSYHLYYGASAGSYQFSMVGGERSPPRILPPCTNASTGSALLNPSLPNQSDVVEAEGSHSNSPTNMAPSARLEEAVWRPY
# Target sequence (Q13951 whole entry, looked up): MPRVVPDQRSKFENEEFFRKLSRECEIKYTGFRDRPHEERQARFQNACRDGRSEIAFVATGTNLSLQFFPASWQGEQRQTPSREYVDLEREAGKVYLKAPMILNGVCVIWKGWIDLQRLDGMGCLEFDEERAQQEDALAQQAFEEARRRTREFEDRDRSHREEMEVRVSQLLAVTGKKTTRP
#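 Interaction loss through any mechanism counts as activity. Pre-formed complex of His-CBF-beta and biotin-RUNX1 (30 nM apiece) is incubated with compound 15 min, then with 50 ng nickel and 50 ng streptavidin beads for 90 min before AlphaScreen detection.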
# PNC inhibitor: perinucleolar compartment assembly inhibition. AID 2417. PC3M PTB-GFP, PNC prevalence imaging, 16 h; hits give low values. 140,000 compounds, 3.1% hits. activity change (PNC), negative = inhibition, % at 10 µM;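 active means readout at or below -70, meaning at least 70% loss of cells showing the perinucleolar compartment, a nuclear body marking cancer cells; inconclusive means readout between -30 and a set limit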;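 further: plate controls were DMSO wells for no effect and camptothecin positive control wells for full effect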
#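 PC3M cells stably expressing PTB-GFP, 750–1000 cells/well, treated 16 h at 37 °C with compound (23 nl of library stock), in duplicate. After paraformaldehyde fixation and Hoechst stain, imaged at 20x; PNC prevalence scored by image analysis.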
# ALDH1A1 block: inhibitors of human aldehyde dehydrogenase 1A1; 220,000 compounds, 7.3% hits; Purified ALDH1A1, NADH fluorescence, propionaldehyde substrate; Potency, µM (highest dose often 75.3 µM), without a hit: top-dose activity, negative = inhibition, usual class: inhibitors; P00352; active means well fitted inhibition curve with a large enough effect, not every such curve was filed as active; inconclusive means small, poorly fitted or top-dose-only effect, or another doubt; inactive means no such curve, though single readings can be large or run the other way;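 further: potency means the concentration at half of the fitted maximal effect; plate controls were no enzyme wells and a reference inhibitor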
# HTT cytoprotect: Huntington cell model cytoprotection by ATP luminescence; 230,000 compounds, 0.14% hits; Potency, µM (titrated, usually from 56.4 µM), without a hit: cytoprotection (ATP increase), usual class: activators; PC12 HTT-Q103 induced, cytoprotection, ATP luminescence, 40 h; further: potency means the concentration at half of the fitted maximal effect; % of control where 0% means no effect; nearly all actives have a fitted effect of over 45% in size
#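 Stable PC12 Q103-GFP cells in serum-supplemented, phenol red-free DMEM; induction by tebufenozide at 100 nM final; compound dose series; cell viability quantified luminescently from ATP.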
# An asterisk follows results filed as active; ? = inconclusive; / = not tested or not shown; [ ] = another dose, or the depositor's remark. Sampled rows, rich in hits. Any-hit rate of the full collection: about 11%. Unless noted, the call rests on the fitted dose curve; in most records, active means well fitted curve in the direction sought with a large enough effect; inconclusive means small, poorly fitted or top-dose-only effect, or another doubt; inactive means no such curve, though single readings can be large; an effect the other way counts as inactive or inconclusive.
SMILES,HPGD block,HttQ103 aggreg,CBFb RUNX1 block,PNC inhibitor,ALDH1A1 block,HTT cytoprotect
COc1ccc(C(=O)N2CCC3(CC2)CCN(C(c2ccccc2)c2ccccc2)CC3)cc1,-3.8%,/,/,/,-3.5%,13.0%
COC(=O)C1=COC(O[C@H]2OC(CO)[C@H](O)C(O)C2O)[C@H]2C1C(=O)C[C@@H]2C (some centres undefined),-3.3%,/,2.6%,/,-0.1%,20.9%
CCOC(=O)c1[nH]c(COC(=O)C2CC(=O)N(Cc3ccccc3)C2)c(C(=O)OCC)c1C (centres undefined),28.2µM*,18.7%,2.9%,41.3,39.8µM*,-7.7%
CC(=O)Oc1oc(-c2ccccc2)nc1/C=N/c1ccccn1,22.4µM*,1.2%,1.8%,12.8,?,7.6%
COc1ccc(C2C(C(=O)c3ccco3)=C(O)C(=O)N2Cc2cccnc2)cc1OC (centres undefined),-14.0%,8.7%,-0.4%,44.9,?,3.4%
O=C(NCCCN1CCOCC1)c1sc2cc(Cl)ccc2c1Cl,/,-18.8%,9.5%,/,1.2%,-42.0%
O=C(NNc1ccc([N+](=O)[O-])cc1)C1CC2CCCC(C1)C2=O (centres undefined),-16.8%,-0.6%,-13.2%,-108.8*,-8.2%,-6.6%
COc1ccc(C)cc1S(=O)(=O)N(C)CC(=O)Nc1ccccc1,-4.2%,-1.9%,15.0%,-107.9*,?,4.7%[10 µM]
CC(C)Nc1ncnc2c1cnn2-c1ccc(Cl)cc1,?,22.4µM*,10.7%,33.4,-2.4%,-25.6%[10 µM]
Cc1ccc(C)cc1,-12.9%,/,-10.0%[21.7 µM],/,-5.4%,3.4%
Cc1c(C)c2c(c(C)c1OC(=O)c1cccnc1)CC[C@@](C)(CCC[C@H](C)CCC[C@H](C)CCCC(C)C)O2,/,-0.5%,4.8%,/,/,5.3%
O=C(c1ccco1)N1CCC2(CC1)CCN(c1ccncc1)CC2,-7.9%,/,/,/,7.08µM*,7.1%
Cc1noc(C)c1-c1cc(N(C)Cc2ccco2)ncn1,/,/,/,/,?,-4.6%
COc1ccc(CC(=O)OCC(=O)NCc2ccc(Cl)cc2)cc1,/,-4.7%,18.4%,/,1.8%,-26.0%
CCOC(=O)c1c(NC(=O)C2CCCO2)sc(C(=O)OC(C)(C)C)c1C (centres undefined),?,2.2%,-4.0%,15.6,14.1µM*,-52.4%
COc1ccc(NC(=O)/C(Cl)=C(/Cl)S(=O)(=O)Cc2ccc(C)cc2)cn1,-6.5%,-0.6%[9.22 µM],-2.8%,17.0,2.51µM*,-151.5%
O=C(/C=C/c1cn(CC(O)CN2CCCCC2)c2ccccc12)c1ccccc1 (centres undefined),/,-5.0%[9.22 µM],0.2%,/,/,-6.2%[10 µM]
CC(=O)OC1CCC2(C)C(=CCC3C2CCC2(C)C3C[C@@H]3O[C@]32C(C)=O)C1 (some centres undefined),-3.9%,/,4.1%[21.7 µM],/,0.0%,9.8%[1.9 µM]
CC(C)c1ccccc1OCCCCCNCCO,-21.8%,-6.8%,3.0%,-6.4,17.8µM*,-6.6%
CCOC(=O)c1c(C)c(C(=O)NCCOC)c(C)n1CC,8.91µM*,-8.6%,-4.9%,8.6,0.4%,0.0%[1.9 µM]
O=C(O)C1CCCN1C(=O)c1cncc(Br)c1 (centres undefined),2.4%,-3.0%,2.0%,-13.1,20µM*,-8.6%
Cc1cccc(-n2c(SCc3ccc([N+](=O)[O-])cc3)nnc2-c2c[nH]c3ccccc23)c1,/,-31.4%,-4.5%,/,7.0%,-4.4%
CC1=C(C(=O)OCc2ccc3c(c2)OCO3)C(c2ccc(F)cc2)NC(=O)N1 (centres undefined),4.0%,1.41µM*,-4.3%,-2.2,-5.3%,-38.4%
COc1ccc2c(c1)-c1nc(/N=C/c3ccccc3O)sc1CC2,-13.6%,-2.0%,-16.0%,23.3,28.2µM*,14.0%[10 µM]
COc1ccc(-n2nc(C(=O)NCC(=O)N3CCN(c4ccccn4)CC3)c3ccccc3c2=O)cc1OC,/,1.0%,-7.0%,/,-0.3%,-116.4%
SMILES,HPGD block,HttQ103 aggreg,CBFb RUNX1 block,PNC inhibitor,ALDH1A1 block,HTT cytoprotect
C(=C\c1nc(-c2ccccc2)oc1Nc1ccc2ccccc2c1)/c1ccccc1,-6.6%,/,-1.6%,/,11.6%,?
CCCCN(CC)C(=O)c1ccc(-c2ccccc2)cc1,2µM*,-9.2%,7.2%,28.4,-2.6%,-11.7%[10 µM]
Cc1ccc(N=C/C(C(=O)C(F)(F)F)=C(\O)c2ccco2)cc1Cl,/,-11.6%,-3.6%,-19.2,2.24µM*,-25.5%[10 µM]
CCOC(=O)CN1C(=O)N[C@@H](c2cccc(C(F)(F)F)c2)[C@H](C(=O)OC)[C@H]1C,-3.5%,/,2.8%[13.1 µM],/,5.5%[13.5 µM],-14.3%[10 µM]
CCN(CC)c1nc2ccccc2c(N)c1-c1ccccc1,?,11.2µM*,-0.6%,-9.0,14.1µM*,-4.6%
Cc1ccc(NC2c3ncccc3C(=O)N2c2ccccc2C)cc1C (centres undefined),15.8µM*,10.7%,-1.8%,7.6,?,-8.5%
CCC(=O)N(C)CCc1cc2c(c(OC)c1/C=N/NC(=O)c1ccc(Br)cc1)OCO2,-10.4%,5.6%,2.1%,29.1,1.5%,15.5%[10 µM]
NNC(=O)[C@@H]1C[C@@H]1c1ccccc1,-4.4%,-7.2%,1.6%,4.0,6.9%,-34.7%[10 µM]
O=C1C2C3C=CC([C@@H]2C(=O)N1C1CCCCC1)[C@H]1C(=O)N(C2CCCCC2)C(=O)C31 (some centres undefined),-4.0%,-3.3%,1.5%,-18.9,1.41µM*,-8.1%
O=C(CSc1nnc(C2COc3ccccc3O2)o1)Nc1ccc(F)cc1Cl (centres undefined),/,0.6%,22.5%,/,10µM*,14.1%[10 µM]
CC1CCCN(C(=O)CCc2ccccc2)C1 (centres undefined),4.47µM*,12.0%,0.1%,-97.0*,-12.8%,/
C[C@@]12CC[C@@H]3c4ccc(O)cc4CC[C@H]3[C@H]1C[C@@H](O)[C@H]2O,3.8%,/,0.9%[21.7 µM],/,-5.0%[20.9 µM],-34.3%[17.1 µM]
O=[N+]([O-])c1cc(S(=O)(=O)C(F)(F)F)ccc1Sc1nc2ccccc2s1,25.1µM*,-15.1%[9.22 µM],-7.3%,113.3,-14.9%,-75.7%
COC(=O)c1cn(CC(=O)Nc2ccc(F)cc2)c2ccccc12,/,19.5%,7.1%,/,7.3%,-39.2%
CC(=O)c1ccc(OCCCN2CCCCC2)cc1,-7.7%,5.0%,-22.8%,29.6,-14.0%,11.0%
COc1cc2c(cc1NC(=O)C(C)Sc1ccc(NC(C)=O)cc1)oc1ccccc12 (centres undefined),-19.8%,-30.9%,6.9%,-0.3,-3.2%,-22.2%[1.9 µM]
Cn1cc(/C=N/n2cnc3scc(-c4ccccc4)c3c2=O)c2ccccc21,-29.9%,-19.2%,-4.0%,-112.6*,?,-107.0%[0.074 µM]
COc1ccc(F)cc1C(=O)C1CCCN(Cc2ccc(Sc3nncn3C)o2)C1 (centres undefined),/,-3.6%[9.22 µM],-1.9%,/,5.1%,31.4%[10 µM]
COc1ccc2c(c1)CC(C1(O)C(=O)Nc3ccccc31)C2=O (centres undefined),-0.9%,-4.8%,4.7%,10.5,31.6µM*,-14.7%[10 µM]
CCOC(=O)C1=C(C)NC(=O)NC1c1ccoc1 (centres undefined),-13.8%,-15.0%,2.9%,15.9,-0.9%,-5.6%[10 µM]
O=[N+]([O-])c1ccccc1-c1ccc(C(=S)N2CCCCC2)o1,/,9.5%[9.22 µM],?,/,22.4µM*,1.9%[10 µM]
O=C1Oc2ccccc2C(=O)/C1=C\N1C(=O)N/C(=C\c2ccccc2O)C1=O,-8.4%,/,/,/,?,-6.4%[10 µM]
